Measured values reported in PubChem BioAssay (Tox21).
Inconclusive results are not listed. Entries that show only a call come without a potency. Unmarked numbers belong to inactive results. Calls of active or inactive are those of the source. The call rests on the fitted dose curve; in most records, active means well fitted curve in the direction sought with a large enough effect in the repeat runs; inconclusive means weak or mixed curves; inactive means no such curve, though single readings can be large; an effect the other way counts as inactive or inconclusive.

How the values were obtained:
[1] = target: Cytochrome P450 2C9 (Homo sapiens) (UniProt P11712); experiment: Cytochrome P450 Family 2 Subfamily C Member 9 (CYP2C9) small molecule antagonists: luciferase reporter qHTS assay (AID 1671198); on activity change, negative = inhibition: series mostly up to about 120 µM
Chain of Cytochrome P450 2C9 (Homo sapiens) (P11712 whole entry, looked up): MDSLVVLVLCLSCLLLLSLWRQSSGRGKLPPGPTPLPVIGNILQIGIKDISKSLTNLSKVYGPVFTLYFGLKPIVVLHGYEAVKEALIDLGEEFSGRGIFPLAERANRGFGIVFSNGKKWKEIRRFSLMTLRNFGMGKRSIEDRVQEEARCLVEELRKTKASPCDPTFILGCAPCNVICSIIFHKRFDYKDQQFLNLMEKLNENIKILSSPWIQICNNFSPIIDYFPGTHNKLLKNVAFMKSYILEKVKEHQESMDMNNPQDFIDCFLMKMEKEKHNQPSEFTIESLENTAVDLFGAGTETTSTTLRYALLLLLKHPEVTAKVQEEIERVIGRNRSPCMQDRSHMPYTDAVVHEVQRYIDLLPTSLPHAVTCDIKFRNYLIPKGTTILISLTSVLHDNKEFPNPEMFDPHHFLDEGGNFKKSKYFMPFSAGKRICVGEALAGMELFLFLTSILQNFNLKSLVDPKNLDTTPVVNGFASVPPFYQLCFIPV
How it was run: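 CYP2C9 activity was measured with a P450-Glo proluciferin substrate. Enzyme–substrate mix was held with compound for 10 min at room temperature, then NADPH regeneration solution was added for 1 h at 37C. Luciferin product was read as luminescence.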

[2] = target: Cytochrome P450 1A2 (Homo sapiens) (UniProt P05177); experiment: Cytochrome P450 Family 1 Subfamily A Member 2 (CYP1A2) small molecule antagonists: luciferase reporter qHTS assay (AID 1671199); on activity change, negative = inhibition: series mostly up to about 120 µM
Chain of Cytochrome P450 1A2 (Homo sapiens) (P05177 whole entry, looked up): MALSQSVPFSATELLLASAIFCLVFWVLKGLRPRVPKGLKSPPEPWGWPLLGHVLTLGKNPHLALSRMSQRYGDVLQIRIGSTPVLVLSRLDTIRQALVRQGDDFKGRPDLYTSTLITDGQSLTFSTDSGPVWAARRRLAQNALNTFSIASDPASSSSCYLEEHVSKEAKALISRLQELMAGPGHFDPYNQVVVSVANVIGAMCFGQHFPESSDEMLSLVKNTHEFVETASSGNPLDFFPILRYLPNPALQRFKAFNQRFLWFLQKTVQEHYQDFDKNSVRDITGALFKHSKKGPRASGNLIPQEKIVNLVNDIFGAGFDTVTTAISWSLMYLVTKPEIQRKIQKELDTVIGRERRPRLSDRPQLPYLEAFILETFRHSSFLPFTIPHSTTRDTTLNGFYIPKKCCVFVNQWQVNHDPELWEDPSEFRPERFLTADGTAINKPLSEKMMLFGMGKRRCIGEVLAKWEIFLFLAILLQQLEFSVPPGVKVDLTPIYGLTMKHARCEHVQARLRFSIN
How it was run: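 Inhibition of CYP1A2 conversion of proluciferin to luciferin, detected by luminescence. Reaction run 1 h at room temperature with NADPH regeneration after brief compound preincubation.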

[3] = target: Voltage-gated inwardly rectifying potassium channel KCNH2 (Homo sapiens) (UniProt Q12809); experiment: Human Ether-a-go-go-Related Gene (hERG) channel small molecule antagonists: fluorescence cell-based qHTS assay (AID 1671200);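 on activity change, negative = inhibition: hERG-expressing U2OS cells given a thallium stimulus after FluxOR II dye loading; series mostly up to about 77 µM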
Chain of Voltage-gated inwardly rectifying potassium channel KCNH2 (Homo sapiens) (Q12809 whole entry, looked up): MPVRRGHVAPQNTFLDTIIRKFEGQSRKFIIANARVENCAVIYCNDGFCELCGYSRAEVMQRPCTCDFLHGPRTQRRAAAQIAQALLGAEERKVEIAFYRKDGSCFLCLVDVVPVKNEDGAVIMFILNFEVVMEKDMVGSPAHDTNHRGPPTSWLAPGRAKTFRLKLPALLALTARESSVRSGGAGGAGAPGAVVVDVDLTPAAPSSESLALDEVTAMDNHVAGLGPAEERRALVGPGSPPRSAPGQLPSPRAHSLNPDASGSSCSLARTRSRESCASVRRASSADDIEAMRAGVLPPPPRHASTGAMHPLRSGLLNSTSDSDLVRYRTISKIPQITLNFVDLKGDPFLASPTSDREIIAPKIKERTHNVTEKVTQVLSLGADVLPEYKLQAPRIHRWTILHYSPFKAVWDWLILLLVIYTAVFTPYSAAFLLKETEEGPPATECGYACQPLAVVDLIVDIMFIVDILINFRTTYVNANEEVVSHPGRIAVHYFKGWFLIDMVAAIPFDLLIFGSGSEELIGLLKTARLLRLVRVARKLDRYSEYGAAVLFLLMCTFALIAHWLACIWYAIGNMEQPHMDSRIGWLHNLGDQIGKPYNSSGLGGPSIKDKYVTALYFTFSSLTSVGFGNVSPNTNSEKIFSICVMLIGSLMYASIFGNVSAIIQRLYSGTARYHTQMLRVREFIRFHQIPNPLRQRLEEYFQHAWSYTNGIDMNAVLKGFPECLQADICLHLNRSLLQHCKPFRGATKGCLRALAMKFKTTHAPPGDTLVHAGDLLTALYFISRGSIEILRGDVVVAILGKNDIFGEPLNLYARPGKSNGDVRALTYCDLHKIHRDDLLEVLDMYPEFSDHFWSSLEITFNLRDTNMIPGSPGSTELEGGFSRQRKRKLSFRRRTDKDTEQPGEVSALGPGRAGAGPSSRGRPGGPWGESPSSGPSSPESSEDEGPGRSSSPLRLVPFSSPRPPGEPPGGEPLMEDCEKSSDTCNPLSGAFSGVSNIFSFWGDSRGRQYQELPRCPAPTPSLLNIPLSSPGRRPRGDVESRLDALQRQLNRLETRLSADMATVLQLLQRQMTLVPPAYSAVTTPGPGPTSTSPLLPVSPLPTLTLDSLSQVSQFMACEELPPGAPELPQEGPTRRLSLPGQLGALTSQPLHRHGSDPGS
How it was run: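 Kinetic two-minute fluorescence traces, sampled at 1 s, were collected following thallium stimulus of U2OS cells (1000 per well) that had been cultured overnight at 37 C and loaded with FluxOR II.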

[4] = target: Cytochrome P450 3A4 (Homo sapiens) (UniProt P08684); experiment: Cytochrome P450 Family 3 Subfamily A Member 4 (CYP3A4) small molecule antagonists: luciferase reporter qHTS assay (AID 1671201); on activity change, negative = inhibition: series mostly up to about 120 µM
Chain of Cytochrome P450 3A4 (Homo sapiens) (P08684 whole entry, looked up): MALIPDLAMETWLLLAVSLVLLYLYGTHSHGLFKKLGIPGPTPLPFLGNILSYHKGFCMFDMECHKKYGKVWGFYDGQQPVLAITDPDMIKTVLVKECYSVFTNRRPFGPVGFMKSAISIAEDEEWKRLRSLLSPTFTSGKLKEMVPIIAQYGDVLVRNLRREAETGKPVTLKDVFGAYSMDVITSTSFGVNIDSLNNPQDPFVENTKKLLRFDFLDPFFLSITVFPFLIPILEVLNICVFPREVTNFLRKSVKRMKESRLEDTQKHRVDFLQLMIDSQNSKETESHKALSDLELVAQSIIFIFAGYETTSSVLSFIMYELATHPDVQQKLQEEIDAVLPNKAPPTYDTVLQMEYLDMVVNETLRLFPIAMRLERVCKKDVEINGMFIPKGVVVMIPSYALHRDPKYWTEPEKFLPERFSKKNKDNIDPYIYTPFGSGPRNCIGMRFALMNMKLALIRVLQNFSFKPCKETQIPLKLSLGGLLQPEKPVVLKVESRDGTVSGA
How it was run: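 Proluciferin-to-luciferin conversion by CYP3A4, NADPH-regenerated, 1 h RT; luminescence read as RLU. Ketoconazole as control.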
Further: nearly all actives have a fitted effect of over 50% in size.
Potency means the concentration at half of the fitted maximal effect.

Structure (SMILES)	Potency [1]	Potency [2]	Potency [3]	Potency [4]	activity change, negative = inhibition [1]	activity change, negative = inhibition [3]	activity change, negative = inhibition [4]
CC/C=C\CCOC(=O)CC	inactive	inactive	inactive	inactive	–	–	–
Cc1ccccc1S(=O)(=O)O	inactive	inactive	inactive	inactive	–	–	–
CC(COCCO)OCCO (stereo not drawn)	inactive	inactive	inactive	inactive	–	–	–
CCC(C)(C)CC	inactive	inactive	inactive	inactive	–	–	–
CC(=O)[O][Al][O]C(C)=O	inactive	inactive	inactive	inactive	–	–	–
Brc1c2ccccc2c(Br)c2ccccc12	–	0.719 µM (active)	–	–	-3.76% [at 10.5 µM]	-0.46% [at 6.97 µM]	1.1% [at 10.5 µM]
CCO[C@H](Cc1ccc(OCCc2ccc(OS(C)(=O)=O)cc2)cc1)C(=O)O	inactive	inactive	inactive	inactive	–	–	–
CC(C)OC(=O)C(C)N(C(=O)c1ccccc1)c1ccc(F)c(Cl)c1 (stereo not drawn)	7.96 µM (active)	63.3 µM (active)	inactive	89.4 µM (active)	–	–	–
CC(C)CC(=O)C1C(=O)c2ccccc2C1=O	17.8 µM (active)	35.6 µM (active)	inactive	inactive	–	–	–
Cc1oc2c(NC(=O)c3c(Cl)cccc3Cl)cccc2c1C(C)(C)O	1.59 µM (active)	31.7 µM (active)	inactive	28.3 µM (active)	–	–	–
CC(=O)c1ccc2c(c1)N(CCCN(C)C)c1ccccc1S2	inactive	11 µM (active)	–	inactive	–	–	–
OC(CN1CCC(Cc2ccc(F)cc2)CC1)c1ccc(Cl)cc1 (stereo not drawn)	inactive	inactive	0.0849 µM (active)	inactive	–	–	–
N=c1ccn2c(n1)O[C@H]1[C@H](O)[C@@H](CO)O[C@H]12	inactive	inactive	inactive	inactive	–	–	–
CC[N+]1(CC)CCC(=C(c2ccccc2)c2ccccc2)C1C (stereo not drawn)	inactive	inactive	–	inactive	–	–	–
O=C(CS)Nc1ccccc1	13.8 µM (active)	–	inactive	–	–	–	–
C=CC1CC2C=CC1C2 (stereo not drawn)	inactive	inactive	inactive	inactive	–	–	–
CCN(CC)c1ccc2c(-c3ccccc3C(=O)O)c3ccc(=[N+](CC)CC)cc-3oc2c1	28.3 µM (active)	35.6 µM (active)	inactive	12.6 µM (active)	–	–	–
C[C@H]1C[C@H]2[C@@H]3CCC4=CC(=O)C=C[C@]4(C)[C@@]3(Cl)[C@@H](O)C[C@]2(C)[C@@]1(O)C(=O)CO	17.4 µM (active)	inactive	–	inactive	–	–	–
COc1cc(Cl)c(OC)cc1N	35.6 µM (active)	5.03 µM (active)	inactive	31.7 µM (active)	–	–	–

Structure (SMILES)	Potency [1]	Potency [2]	Potency [3]	Potency [4]	activity change, negative = inhibition [1]	activity change, negative = inhibition [3]	activity change, negative = inhibition [4]
CCOC(=O)C(O)c1ccccc1 (stereo not drawn)	inactive	inactive	inactive	inactive	–	–	–
O=[N+]([O-])c1cccc(S(=O)(=O)O)c1	32.2 µM (active)	40.5 µM (active)	22.2 µM (active)	36.1 µM (active)	–	–	–
NCC(=O)CCC(=O)O	inactive	inactive	inactive	inactive	–	–	–
CCN(CC)CCNc1ccc(CNC=O)c2sc3ccc(OC)cc3c(=O)c12	31.7 µM (active)	22.4 µM (active)	inactive	20 µM (active)	–	–	–
OC[C@H]1O[C@@H](OCCc2ccc(O)cc2)[C@H](O)[C@@H](O)[C@@H]1O	inactive	inactive	–	inactive	–	–	–
CC(C)=CCC/C(C)=C/CC/C(C)=C/CO	17.8 µM (active)	28.3 µM (active)	–	25.2 µM (active)	–	–	–
C=CCOC(=O)CCC1CCCCC1	inactive	inactive	inactive	inactive	–	–	–
CC(=O)NO	inactive	inactive	inactive	inactive	–	–	–
COc1ccc(C(=O)c2ccc(OC)cc2O)c(O)c1	11.3 µM (active)	0.402 µM (active)	inactive	25.4 µM (active)	–	–	–
CCCCCCCCCCCc1ccccc1	inactive	inactive	–	inactive	–	–	–
CC(C)(C)OCC1CO1 (stereo not drawn)	inactive	inactive	inactive	inactive	–	–	–
CN1C[C@H]2c3ccccc3Oc3ccc(Cl)cc3[C@@H]2C1	inactive	7.76 µM (active)	–	inactive	–	–	–
Cc1oc(-c2ccccc2)nc1CCOc1cccc2c1ccn2CCC(=O)O	22.4 µM (active)	inactive	inactive	inactive	–	–	–
O=[N+]([O-])c1ccc(NCCO)c(OCCO)c1	inactive	17.9 µM (active)	inactive	inactive	–	–	–
O=C1CCCCCCCCCCCC(=O)OCCO1	63.3 µM (active)	39.9 µM (active)	–	35.6 µM (active)	–	–	–
CN1Cc2cc(C(=O)N3CCC(C4CCNCC4)CC3)ccc2NC(CC(=O)O)C1=O (stereo not drawn)	inactive	inactive	inactive	inactive	–	–	–
CCCCCCCCO[C@@H]1O[C@H](CO)[C@@H](O)[C@H](O)[C@H]1O	inactive	inactive	inactive	inactive	–	–	–
CCOC(=O)C(F)(F)F	inactive	inactive	inactive	inactive	–	–	–
